From the supplement of paper PMC6555819

system: VDR:RXRa (NR concentration 270 nM, RXRa partner concentration 90 nM); assay: PBM binding z-score (relative to random genomic background probes); higher = stronger binding; sequences stand for … in GC…GCGATTGACAGCGTAGAATGAAGG
Procedure: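 Protein-binding microarray (Agilent 4x180K custom design, double-stranded 60-nt probes: 5' GC cap, 34-nt variable region, 24-nt constant primer region; full probe sequence given). Purified or IVT nuclear receptor:RXRα heterodimers (3:1 NR:RXRα, mostly 270:90 nM) or homodimers were incubated for 1 h in PBS with 2% milk and no ligand, then detected with Alexa488 antibodies. Fluorescence from o1-orientation probes (~5 replicates averaged) was converted to z-scores against 500 random hg19 background probes. Variable regions are seed direct-repeat (DR0–DR5) sites, all their single-nucleotide variants and half-site ablations.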

Row | Sequence | PBM binding z-score
1 | AAAATGAGGTTACCAAAGATCAGGGAAACGCTTG | 1.94
2 | TCTTTTAGTTGATTAGGGCAACCGAAACAGCGGA | 0.986
3 | GCTATTAGTTGAAAGGGCTACCGAATGATTCTCG | -0.406
4 | CAAACTAGGTCAAGGTCAAACTCGGTTTGTGCCA | 5.49
5 | CCTAGTTGGTCAGAAGGTCACACACCGGATATGA | 3.5
6 | CGAACTAGATCATTGACAGGACAGTGAATAGTAA | 0.158
7 | ACTTACGGGTCAACGAGCTTATAGCACGCGTATA | 3.97
8 | CCTCGGAGGACAACAGGAGGTCAGCGCTGCCAGA | 2.39
9 | GGAACGAGAGCAAAGTTGATAGCATCTGTCGACG | -0.413
10 | CCTAATGGGCCAAAAAGGTCATTGATGCCGATAA | 5.11
11 | CCTTACGGGTCACTCCAGGTTATAGTATCGGAGT | 4.39
12 | CCGACTGGGGCATAAGGTCACCATAAGCCAGCCC | 3.15
13 | ATCGAAAGATCGTGAGGTGAGTATACAGAAAGGC | -0.0654
14 | CAAACTAGGTCAAGGCCAAAGTCGGTTTGTGCCA | 1.84
15 | GCTTACGGGTAAAAGGTTATAGCATGAATAGAAT | 1.57
16 | ATATGTAGGTTATCGGTTCATTCAGTTTGCGCAT | 3.97
17 | ATCTCTAGGTAACAAGTTCAGTGGAAGAGAGGAC | 2
18 | CCTAGTTGGTCAGGGTCACACACGCTATAGGTAC | 4.17
19 | GCTTGTAGATCAACGTTAAGAAAGACTAAGCTAA | -0.456
20 | CCTCCAAGGTCAATGCTAGGTCAGTGAAAGCATT | 4.74

Row | Sequence | PBM binding z-score
21 | CATACAGGGTCAGCTAGGGCAGAGTAGGGACGGC | 4.55
22 | TCTAGCAGGACAGAGGGTCACTCAAGAGGTACGG | 1.39
23 | ACCTCTAGGTAACCAAGTTCAGTGAATGCCGAAC | 3.96
24 | TCTCGGCGGACACGAAAGGTCAGAGCTCGACATC | 2.19
25 | TCATATAGGTAATACAGGTGAAAGCCGGCATCTA | 1.2
26 | TAGCCTAGGTCATTCATGGGCCAGTATAGAAAGC | 2.16
27 | CCTGCTAGGTCAATCGTCAGCTAAAGCAGCTCGC | 0.744
28 | GCGACTGGGGCATCTGCAGGTTACCATAACTTAA | -0.144
29 | CCTTACGGGTTACTGACAGGTTATAGCATTTGGA | 0.637
30 | TCAGACAGTTGAAGGTAACTCAGGTACGCAGTCG | 1.03
31 | AGAACGAGGGCACGCTGAGTCGATAGCAGAGTAG | 0.908
32 | TTACCAAGGTGAGTTGAGGTCGTTGATCCAACTC | 4.05
33 | ATATGTAGGTTAAGGGTCATCCAGGTTGGTTCGC | 5.91
34 | GCTCGGAGGACATGGTCAGAGCTTTGTCCGTAGA | -0.753
35 | CCAGACAGGTGAGTAGGTAACTCAGCCTCGATTA | -0.168
36 | GGAACGAGGGCAAGTGGATAGCAGAGTTTGATGG | 0.391
37 | TAGCGTAGGTCATGGGCCAGTATACCACGCGAAC | 2.24
38 | TCTTGTAGATCAAGCAGGTTATGAAAGCCTGAGT | 0.521
39 | TCTATTCGTTGATTAGGGCAACCGAAACAGCGGA | 0.441
40 | ACTATTAGGTGACTTAGGGCAACCGATACGACGC | 0.474
